Screening results (PubChem)
ClpP mod = qHTS Assay for Activators of ClpP. 1.9% of 340,000 active. ATP-dependent Clp protease proteolytic subunit (Bacillus subtilis (strain 168)), P80244. Potency, µM (top dose mostly 57.5 µM), without a hit: top-dose activity change, negative = active. purified B. subtilis ClpP, FRET peptide cleavage, 20 min; active means well fitted falling curve with a large enough effect; inconclusive means small, poorly fitted or top-dose-only effect; inactive means no such curve, though single readings can be large or run the other way; further: the source files actives as falling curves though it sought activators and does not explain the sign; nearly all actives have a fitted effect of over 65% in size
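Buffer: 100 mM Tris/HCl pH8, 100 mM KCl, 0.05% low protease BSA, 2.5% glycerol, 0.01% Tween-20. ClpP 10 microg/mL final; 20 min RT; delta FRET normalized to ADEP and DMSO controls.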
a7 integrin act = activators of alpha7 integrin expression for muscular dystrophy | alpha7betagal myoblasts, beta-gal FDG fluorescence, 48 h | Potency, µM (top dose mostly 38.3 µM), without a hit: top-dose activation, most hits filed as activators | 0.064% of 350,000 active;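 further: 100% = response of the positive control SU9516; nearly all actives have a fitted effect of over 60% in size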
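Alpha7betagal+/- myoblasts (passage 13) were plated 16-24 hr, then exposed to compounds (1:260 dilution of DMSO stock) for 48 hours at 37C. After MPER lysis, β-galactosidase reporter activity was read as FDG fluorescence (ex 480/em 540) after 30 minutes.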
p53 reactivator = mutant p53 re-activation in reporter cells; 0.063% of 320,000 active; Potency, µM (highest dose often 92.2 µM), inactives show at the highest dose activity change, positive = activation, hits mostly activators; H1299 p53-A138V BP100-luciferase reporter, luminescence, 24 h; further: % of control where 0% means no effect; nearly all actives have a fitted effect of over 45% in size
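p53-null H1299 cells stably carrying temperature-sensitive p53-A138V and a BP100-luciferase reporter were pinned with compounds (4-point, 1:5 series) and held 24 hrs at 37 deg C. Luminescence was read 10 min after detection reagent.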
MmCpn inh = blocks the Methanococcus maripaludis chaperonin Mm-Cpn | purified Mm-Cpn ATPase, ADP Transcreener TR-FRET | Potency, µM (top dose mostly 76.9 µM), inactives show at the highest dose activity, negative = inhibition, hits mostly inhibitors | 0.031% of 330,000 active; further: on the % scale 0 is the no-effect control and ±100 the full control effect; nearly all actives have a fitted effect of over 80% in size
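Purified archaeal Mm-CPN (25nM final) preincubated 10 min at 37degC with compound, then 10uM ATP for 30 min at 37degC; ADP measured by HTRF Transcreener TR-FRET; buffer 30 mM TRIS pH 7.4, 100mM KCl, 5mM MgCl2, 1mM DTT.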
Eya2 phos inh = inhibitors of human Eya2 phosphatase activity; O00167; recombinant Eya2, OMFP fluorescence dephosphorylation (OMFP is methylfluorescein phosphate); Potency, µM (top dose mostly 76.9 µM), for the others: at the top dose activity, negative = inhibition, usual class: inhibitors; 0.006% of 330,000 active; AID 488837; further: on the % scale 0 is the no-effect control and ±100 the full control effect
Target sequence (O00167 whole entry, looked up): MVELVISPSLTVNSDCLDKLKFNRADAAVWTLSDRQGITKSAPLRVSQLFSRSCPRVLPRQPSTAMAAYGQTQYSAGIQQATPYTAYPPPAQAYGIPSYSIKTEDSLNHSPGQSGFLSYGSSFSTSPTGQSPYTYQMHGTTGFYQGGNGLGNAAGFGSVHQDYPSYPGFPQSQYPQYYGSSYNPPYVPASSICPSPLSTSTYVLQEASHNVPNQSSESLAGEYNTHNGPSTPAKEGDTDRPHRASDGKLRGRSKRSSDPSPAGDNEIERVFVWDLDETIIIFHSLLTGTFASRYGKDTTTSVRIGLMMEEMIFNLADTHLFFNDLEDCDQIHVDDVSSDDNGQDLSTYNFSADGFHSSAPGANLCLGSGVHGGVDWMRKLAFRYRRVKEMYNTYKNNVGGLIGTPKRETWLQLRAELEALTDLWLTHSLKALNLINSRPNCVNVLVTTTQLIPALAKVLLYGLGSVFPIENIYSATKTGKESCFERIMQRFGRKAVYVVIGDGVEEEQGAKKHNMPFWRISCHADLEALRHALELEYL
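Eya2 protein (added as 0.2 uM solution) was preincubated with compound for 10 min at ambient temperature in 50 mM HEPES pH 7.5, 50 mM NaCl, 5 uM MgCl2, 0.05% BSA, 1 mM DTT. OMFP (added at 50 uM) then reacted 10 min; fluorescence read at 485/525 nm.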
USP2a block = inhibitors of human ubiquitin-specific protease USP2a; O75604; USP2 core, Ub-CHOP2 coupled fluorogenic reporter, 485/531; Potency, µM (highest dose often 38.3 µM), for inactives: at the top dose activity change, negative = inhibition, hits mostly inhibitors; 0.01% of 330,000 active; AID 463254;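 further: plate controls were DMSO wells for no effect and full inhibition by NEM control for full effect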
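Cell-free coupled assay: 10nM USP2 core preincubated 30min RT with compound in Tris-HCl pH 8.0/CaCl2/CHAPS buffer, then 25nM Ub-CHOP2 and 25nM reporter substrate; fluorescence (Ex 485/Em 531) read after 60min RT, normalized to NEM inhibition, concentration-response curves fitted.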
* marks the source's active call; other numbers are inactive results; ? = inconclusive; / = no result given; [ ] = dose if it differs, or a comment. The entries come from a sample that favours hits as a whole. Unless noted, the call rests on the fitted dose curve; in most records, active means well fitted curve in the direction sought with a large enough effect; inconclusive means small, poorly fitted or top-dose-only effect, or another doubt; inactive means no such curve, though single readings can be large; an effect the other way counts as inactive or inconclusive. Potency means the concentration at half of the fitted maximal effect.

SMILES	ClpP mod	a7 integrin act	p53 reactivator	MmCpn inh	Eya2 phos inh	USP2a block
CCOC(=O)CCc1c(C)n(CC)c2cc(-c3ccccc3OC)nn2c1=O	11µM*	29%	-3%	0%	7%	5%
CCc1ccc(N(C(=O)c2snc(C(N)=O)c2N)C(C(=O)NC2CCCC2)c2ccco2)cc1 (centres undefined)	/	2.5µM*	-15%	-3%	1%	2%
O=C1c2cccc3cccc(c23)C(=O)N1OS(=O)(=O)c1ccccc1	28µM*	-12%	23%	1%	10%	1%
C/C(=N\NC(=O)C1(C)CC1(Br)Br)c1cccc(NC(=O)C2CCC2)c1 (centres undefined)	22µM*	9%	-3%	1%	-4%	2%
CCN(CC)CCCN(Cc1cc2ccc(C)c(C)c2[nH]c1=O)C(=O)NC1CCCCC1	28µM*	-53%	-7%	0%	4%	1%
N#Cc1ccc(-c2ccco2)nc1SCc1ccccc1	10µM*	-7%	1%	-6%	0%	0%
CN1CCN(CCCNC(=O)Cn2nc(-c3ccccc3)ccc2=O)CC1	-11%	27%	0%	1%	12%	0%
COc1ccc(N(CC(=O)Nc2cccc(Cl)c2)S(=O)(=O)c2c(C)[nH]c(=O)[nH]c2=O)cc1	-1%	/	/	/	/	/
COc1ccc(-n2c(N)c(C(=O)NCc3ccco3)c3nc4ccccc4nc32)cc1OC	/	5%	-14%	1%	-8%	-5%
COC(=O)c1ccc(COC(=O)CCc2nc(-c3ccccc3)c(-c3ccccc3)o2)cc1	32µM*	4%	6%	-6%	5%	5%
CCN1CCN(CCNC(=O)CSCc2nc(-c3ccc(OC)c(OC)c3)oc2C)CC1	-23%	9%	0%	-2%	-25%	3%
COc1cccc(-c2nc(SCC(=O)NCC3CCCO3)c(-c3ccc(Cl)cc3)[nH]2)c1 (centres undefined)	25µM*	/	/	/	/	/
CCCCCn1c(=O)[nH]c2cc(C(=O)NCc3ccccc3)ccc2c1=O	-24%	/	/	/	/	/
CNC(=O)c1cc2cc(OC)ccc2n1CCN(Cc1ccccc1)Cc1ccccc1	22µM*	5%	3%	-6%	-4%	-1%
N#Cc1nc(-c2ccc(OCc3ccc(Cl)cc3)cc2)oc1N1CCCCCC1	4%	/	/	/	/	/
C(=Nc1cccnc1)c1ccc2ccccc2n1	-13%	/	/	/	/	/
CC(C)(C)C(=O)Nc1c(C(=O)N2CCN(c3ccc(F)cc3)CC2)oc2ccccc12	-3%	/	/	/	/	/
O=C(COC(=O)c1cc(F)c(F)cc1Cl)NC1CC1	1%	-18%	0%	1%	-21%	-2%
CNc1nc(-c2ccccc2)c(-c2ccccc2)s1	4%	/	/	/	/	/
COC(=O)c1ccc(Cl)cc1NC(=O)N1CC=C(c2c[nH]c3ccccc23)CC1	28µM*	/	/	/	/	/
CCc1cccc(C)c1NC(=O)COC(=O)c1ccc2c(c1)S(=O)(=O)c1ccccc1C2=O	-2%	13%	11%	-9%	2%	4%
CC1Cc2ccccc2C[N+]1(C)CC(=O)c1cccc([N+](=O)[O-])c1 (centres undefined)	-4%	/	/	/	/	/
CCOc1nc(-c2ccccc2)ccc1-c1noc(-c2cccs2)n1	25µM*	22%	5%	-19%	-3%	1%
CCOC(=O)c1ccc(NC(=O)CC2Nc3ccccc3NC2=O)cc1 (centres undefined)	4%	/	/	/	/	/
CCOc1ccccc1N(C)S(=O)(=O)c1ccc2[nH]cc(C(=O)N(CCOC)CCOC)c(=O)c2c1	/	-45%	1%	1%	-17%	3%
Cc1c(C(=O)NCc2cccc(F)c2)oc2c1-c1[nH]ncc1CC2	28µM*	/	/	/	/	/
